# This is a sample that favours compounds with a hit; in the whole collection about 21% have one here.
# Pf growth 48h: inhibits P. falciparum growth in the first generation, 48 h | P. falciparum luciferase growth in erythrocytes, 48 h | Potency, µM (doses to about 28.7 µM), hits mostly inhibitors | 310,000 compounds, 5.9% hits
#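 Luciferase-expressing P. falciparum in infected erythrocytes (2% hematocrit, 0.1% parasitemia final) in RPMI 1640/0.5% Albumax were exposed to compound for 48 hours at 37 C, 5% CO2; growth read as luminescence.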
# Shiga inhibitor: inhibitors of Shiga toxin in Vero cells. 290,000 compounds, 9.2% hits. inhibition, % at 38.7 µM. AID 2315. Vero cells, Shiga toxin protein synthesis inhibition reporter; in the data active means inhibition mostly above about 28%, no sharp cut-off; inactive means mostly below about 43%
# CHX counter: counter-screen hit for Shiga toxin inhibitors, cycloheximide. 300,000 compounds, 12% hits. max response, %. cell reporter, cycloheximide protein synthesis inhibition counterscreen. AID 2314; in the data active means max response mostly above about 13%, no sharp cut-off; inactive means mostly below about 14%; further: read at 38.3 µM for the half of the compounds with a filed dose
# NS1 function inh: blocks influenza NS1 protein function; 270,000 compounds, 0.4% hits; Potency, µM (titrated, usually from 46.1 µM); AID 2326; calls by dose curve; further: actives are rising curves; nearly all actives have a fitted effect of over 50% in size
#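 Read-out: OD600 growth recovery of NS1-expressing budding yeast. Cells grown overnight at 30C in -URA glucose medium, washed, resuspended and diluted 1:100 in 2% galactose assay medium, pH 6.0. Same strain lacking NS1 served as positive control.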
# Pf growth 96h: P. falciparum growth inhibition at 96 hour, primary screen for plastid delayed-death inhibitors; AID 504834; Potency, µM (doses to about 28.7 µM), usual class: inhibitors; 320,000 compounds, 6.9% hits; P. falciparum luciferase reporter growth, 96 h
#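 Compounds incubated with erythrocytes infected by luciferase-expressing P. falciparum (2% hematocrit, 0.05% parasitemia final) for 96 hours, 37 C in 5% CO2. Growth inhibition scored as decreased luciferase luminescence.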
# Numbers stand for hits; – = inactive; ? = inconclusive; · = not tested or not shown; + = active, no number; [ ] = another dose, or the depositor's remark. Unless noted, the call rests on the fitted dose curve; in most records, active means well fitted inhibition curve with a large enough effect; inconclusive means small, poorly fitted or top-dose-only effect, or another doubt; inactive means no such curve, though single readings can be large or run the other way.
SMILES,Pf growth 48h,Shiga inhibitor,CHX counter,NS1 function inh,Pf growth 96h
CCN1CCC(=NNC(=O)c2ccco2)CC1,·,53,56,–,–
CC1CC(OC(=O)c2ccccc2)(c2ccccc2)C(C)CN1C (configuration not stated),6.6µM,–,–,–,?
CC(C)(C)n1nnnc1C(c1cccnc1)N1CCN(C2CCCCC2)CC1 (configuration not stated),–,–,–,–,–
COc1ccc(CC(=O)N2CCCc3ccccc32)cc1OC,?,–,–,–,–
CC(=O)Nc1sc2c(c1C#N)CCN(Cc1ccccc1)C2,–,–,–,–,–
CN(Cc1cccs1)C(=O)CNC(=O)c1ccco1,–,–,22.3,–,–
Cn1cnnc1SCC(=O)Nc1ccc(N2CCCCC2)cc1,–,·,·,·,–
S=C(Nc1ccc(Cl)cc1)NC1CC2CCCC(C1)N2C1CC1 (configuration not stated),10µM,–,–,–,10µM
C/C(=N/Nc1ccc([N+](=O)[O-])cc1)c1c[nH]c2ccccc12,–,34,27,–,?
O=C(Nc1cccc(-n2cnnn2)c1)c1cnccc1Cl,–,–,–,–,–
Cc1cccc(C(=O)NC(=S)NNC(=O)c2cccs2)c1,–,24.9,–,–,?
O=C1CN(C(=O)COc2ccc(Cl)c(Cl)c2)c2ccccc2N1,13.1µM,·,·,·,3.29µM
O=C(O)C1CC(c2ccccc2)=Nc2ccccc2S1 (configuration not stated),?,72.5,57.6,–,–
COc1ccc(CCC(=O)Nc2cccc(S(=O)(=O)N3CCOCC3)c2)cc1OC,–,·,·,·,–
O=C(CSc1nnc(-c2ccccc2Br)o1)N1CCOCC1,–,70,51,–,?
CCOc1ccc(C2C(C#N)=C(N)N(N(C)C)C3=C2C(=O)CC(C)(C)C3)cc1 (configuration not stated),?,–,–,–,–
Cc1ccc(CNc2c(C=O)c(=O)[nH]c3ccccc23)cc1,–,–,–,–,?
c1coc(-c2nnc3sc(-c4cccs4)nn23)c1,–,–,14,–,·
COc1ccc(-c2c(C#N)c(N)nc3c2CCCCCC3)cc1OC,·,–,–,–,–
Cc1ccc(C)c2[nH]c(=O)c(CN(Cc3ccco3)C(=O)Nc3ccccc3)cc12,12µM,–,–,–,?
COc1cccc(C(=O)N2CCC(n3nccc3NC(=O)CCOc3ccccc3)CC2)c1,–,–,30,–,?
COc1ccccc1-n1c(SCC(=O)OC(C)C)nc2cccnc21,?,–,–,–,–
CC(OC(=O)CC1Sc2ccccc2NC1=O)C(=O)NC1CCCC1 (configuration not stated),–,–,–,–,–
CNC(=O)c1nn(-c2ccc(Cl)cc2)ccc1=O,–,–,–,–,–
O=C(O)c1cc(Oc2ccc([N+](=O)[O-])cc2)cc(Oc2ccc([N+](=O)[O-])cc2)c1,·,–,–,·,·
SMILES,Pf growth 48h,Shiga inhibitor,CHX counter,NS1 function inh,Pf growth 96h
COc1cc2c(C#N)c(N3CCN(C)CC3)nc(N)c2c(N)n1,–,–,–,–,·
CC(=O)Nc1ccc(NC(=O)C/C(C)=N/NC(N)=S)cc1,?,–,–,·,1.9µM
O=C(OCCN1C(=O)c2ccccc2C1=O)c1cc2ccccc2o1,–,–,–,–,–[5.75 µM]
Cc1ccc(OCCn2cc(/C(N)=N/O)c3ccccc32)cc1C,–,–,–,–,–
CC(=O)Oc1ccc2ccccc2c1C(NC(=O)Cc1ccccc1)c1ccc(Cl)cc1 (configuration not stated),4.7µM,–,–,–,2.9µM
CCOC(=O)N1CCN(S(=O)(=O)N2CCCC(C(=O)NCCc3ccc(OC)c(OC)c3)C2)CC1 (configuration not stated),–,–,–,–,?
NC(=O)C1CCN(C(=O)C(=O)c2cn(CC(=O)N3CCCCCC3)c3ccccc23)CC1,?,–,–,–,?
Cc1ccc(O)c(C(=O)/C=C/c2ccc3c(c2)OCCO3)c1,–,141.6,32.9,·,?
O=C(CC1CCCCC1)NCc1nc(-c2ccccc2)no1,–,–,–,–,–
COCc1nc2ccccc2n1Cc1ccc(Br)cc1,?,–,–,–,–[5.75 µM]
COc1cc(OC)cc(C(=O)NNC(=O)CNC(=O)c2cccs2)c1,–,·,·,·,–
COc1ccccc1NC(=S)N1CCn2cccc2C1c1cccnc1 (configuration not stated),?,–,–,·,?
Cc1ccc(NC(=O)c2ccc([N+](=O)[O-])cc2Cl)nc1,–,125,75,–,–
O=C(N/N=C/c1cn(-c2ccccc2)nc1-c1ccc(F)cc1)c1ccc2c(c1)OCO2,?,79.2,18.3,?,13.1µM
COc1ccc(S(=O)(=O)N(C)c2ccc(C(=O)N3CCN(c4ccccc4)CC3)cc2)cc1OC,15µM,–,–,–,?
C/C(CCN1CCCCc2nc(C)c(C)cc21)=N\OC[C@@H](O)[C@H]1O[C@@H]2OC(C)(C)O[C@@H]2[C@H]1O,–,–,–,–,–
Cc1cc2cc3c(cc2nc1SCC(=O)N1CCCC1)OCCO3,–,–,–,–,?
Cc1ccc(S(=O)(=O)n2cc(-c3ccccc3)c3ccccc32)cc1,2.62µM,·,·,·,?
COc1cc(C=O)ccc1OCCCOc1ccccc1C(=O)O,–,–,–,–,–
Cc1cc(NC(=O)Nc2cccc3ccccc23)no1,–,–,–,–,–
O=C1NC(=O)C2(COC3(CCCC3)OC2)S1,–,–,–,–,?
COc1ccc(C2=C(Nc3ccccc3)c3ccccc3C2=O)cc1,1.04µM,–,–,–,–
Cc1ccc(Cl)c2c1NC(=O)C2(O)CC(=O)c1ccccc1O (configuration not stated),–,–,–,–,9.28µM
O=C(OCc1nc2ccccc2s1)c1cccs1,–,92,52,–,–
CSc1ccc(/C=C/C(=O)c2ccc(NC(C)=O)cc2)cc1,–,59,33,–,0.66µM
COc1cccc(NC(=O)COc2cc(O)c3c(c2)OC(C)(C)CC3=O)c1,–,–,24,–,–
Cc1ccc(/C=N/NC(=O)c2ccc(NC(=O)c3ccc(Cl)cc3)cc2)o1,–,–,–,–,–
CCOc1ccc(OCCOCCN2CCc3ccccc3C2)cc1,–,–,–,–,–
